Shown are actives, neighbours in structure and some others; about 12% of the full set was active somewhere.
PLK1 PBD inh: qHTS for Inhibitors of PLK1-PDB (polo-like kinase 1 - polo-box domain): Primary Screen; Plk1 PBD binding of FITC phosphopeptide, fluorescence polarization; Potency, µM, usual class: inhibitors; 360,000 tested, 2.8% active; note: series mostly up to about 57 µM; nearly all actives have a fitted effect of over 65% in size
RORgamma inh: qHTS for inhibitors of ROR gamma transcriptional activity | Potency, µM (highest dose often 53.6 µM), usual class: inhibitors | 310,000 tested, 5.4% active | AID 2551, 2010 | Drosophila S2 Gal4-RORgamma UAS-luciferase reporter, 20 h; note: nearly all actives have a fitted effect of over 60% in size
Target sequence (P51450 whole entry, looked up, the tested form may be a part): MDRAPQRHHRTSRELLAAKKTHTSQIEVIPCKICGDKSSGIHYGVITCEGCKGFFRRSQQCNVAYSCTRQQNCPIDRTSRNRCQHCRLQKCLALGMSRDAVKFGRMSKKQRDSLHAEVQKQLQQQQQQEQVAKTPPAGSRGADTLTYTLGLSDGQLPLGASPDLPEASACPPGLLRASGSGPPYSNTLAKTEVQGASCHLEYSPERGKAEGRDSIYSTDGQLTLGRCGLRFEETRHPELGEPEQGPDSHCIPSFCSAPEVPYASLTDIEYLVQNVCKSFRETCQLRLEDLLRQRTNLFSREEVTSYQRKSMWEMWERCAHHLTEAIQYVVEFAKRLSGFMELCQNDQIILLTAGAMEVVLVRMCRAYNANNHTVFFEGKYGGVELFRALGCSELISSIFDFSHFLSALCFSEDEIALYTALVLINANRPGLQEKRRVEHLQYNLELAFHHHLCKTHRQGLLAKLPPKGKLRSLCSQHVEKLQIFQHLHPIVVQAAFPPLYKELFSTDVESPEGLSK
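Read-out: Photinus luciferase luminescence; inhibitors lower reporter signal. Insect Schneider cells with Gal4-ROR gamma fusion under metallothionein promoter, UAS reporter; 700 uM final copper sulfate induction, 20 hr, ambient temperature.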
Sfp PPTase inh: qHTS Assay for Inhibitors of Bacillus subtilis Sfp phosphopantetheinyl transferase (PPTase) | 4'-phosphopantetheinyl transferase ffp (Bacillus subtilis), Q9F4F7 | Biochemical Sfp PPTase activity, qHTS | Potency, µM, most hits filed as inhibitors | 310,000 tested, 3.5% active | AID 1490, 2009;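 note: the enzyme is Sfp with the accession as filed and its product quenches rhodamine fluorescence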
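Fluorescence-quenching assay: 15 nM Sfp-PPTase preincubated 15 min at room temperature with compound, then 5 uM rhodamine-CoA and 12.5 uM BHQ-2-labelled YbbR peptide added. Fluorescence (ex 525/em 598 nm) read at start and after 30 min; difference gives rate.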
ALDH1A1 inh: qHTS Assay for Inhibitors of Aldehyde Dehydrogenase 1 (ALDH1A1); Potency, µM (top dose mostly 75.3 µM), usual class: inhibitors; Aldehyde dehydrogenase 1A1 (Homo sapiens), P00352; Purified ALDH1A1, NADH fluorescence, propionaldehyde substrate; 220,000 tested, 7.3% active; AID 1030, 2008; active = well fitted inhibition curve with a large enough effect, not every such curve was filed as active; inconclusive = small, poorly fitted or top-dose-only effect, or another doubt; inactive = no such curve, though single readings can be large or run the other way
Gal4-VP16 FLuc: VP16 counterscreen qHTS for inhibitors of ROR gamma transcriptional activity. Drosophila S2 Gal4-VP16 UAS-luciferase, luminescence, 20 h. Potency, µM (titrated, usually from 53.6 µM), most hits filed as inhibitors. 310,000 tested, 3.5% active. AID 2546, 2010;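 note: Gal4-VP16 expression switched on by copper sulfate through the metallothionein promoter; nearly all actives have a fitted effect of over 50% in size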
Numbers stand for hits; i = inactive; ? = inconclusive; nt = no result shown; [ ] = another dose, or the depositor's remark. Unless noted, calls come from the whole dose curve; as a rule, active = well fitted curve in the direction sought with a large enough effect; inconclusive = small, poorly fitted or top-dose-only effect, or another doubt; inactive = no such curve, though single readings can be large; an effect the other way counts as inactive or inconclusive.

SMILES	PLK1 PBD inh	RORgamma inh	Sfp PPTase inh	ALDH1A1 inh	Gal4-VP16 FLuc
Nc1cc(=O)[nH]c(SCC(=O)N2CCCC2)n1	i	nt	nt	nt	nt
Cc1c(C(=O)NC(=S)Nc2ccc(N3CCOCC3)cc2)cccc1[N+](=O)[O-]	i	8.9µM	i	i	i
CCCCC1CN2C(CCC(C)C2c2ccc(Br)cc2)C(=O)O1 (centres undefined)	nt	i[10 µM]	i	?	i[10 µM]
CC(C)(C)C(=O)NC(=S)Nc1ccccc1C(=O)Nc1ccccc1	i	i	i	25µM	i
NC(=O)C1O[C@@H](O)[C@H](O)[C@@H](O)[C@H]1O (some centres undefined)	nt	i	i	nt	i
Cc1ccc(C)c(N2CCN(C(c3ccncc3)c3nnnn3Cc3ccccc3)CC2)c1 (centres undefined)	i	i	i	12.6µM	i
CC(C)(C)S(=O)N1Cc2cc(C(=O)NCC(F)(F)F)nc(-c3cccc(-c4cccc(F)c4)c3)c2[C@H]1CCO (some centres undefined)	i	nt	nt	nt	nt
Cc1ccc(-c2nc3ncccn3c2Nc2ccc3c(c2)OCO3)o1	i	?	i	?	i
O=C(CCNS(=O)(=O)c1cccc2nonc12)NC1CCCCCC1	?	i	i	25.1µM	i
O=C(CC(c1ccc(F)cc1)c1ccco1)N1CCOCC1 (centres undefined)	i	i	i	i	i
COc1cccc(C(c2sc3ncnn3c2O)N2CC(C)OC(C)C2)c1 (centres undefined)	i	i	i	0.35µM	i
Cc1ccnc(NCc2ccc(Br)cc2)c1	i	i	i	nt	i
N=c1oc2ccc3ccccc3c2cc1C(N)=S	24µM	6.3µM	?	?	?
CC1(C)CC(=O)C2=C(C1)OC1=C(C(=O)CC(C)(C)C1)C2c1ccc(O)c([N+](=O)[O-])c1	i	i	i	i	i
OC[C@@H]1CN(Cc2cccs2)C[C@H](n2cnc3c(NC4CCC4)ncnc32)O1	i	nt	nt	nt	nt
Cc1ccc(-c2nnc(Nc3ccccc3)o2)cc1	i	5µM	i	i	14µM
O=C(C[n+]1ccc(C(=O)N/N=C/c2ccc(O)cc2)cc1)c1ccccc1	i	i	?	1.58µM	i
NC(=S)Nc1ccc2cn[nH]c2c1	i	i	i	i	i
COC(=O)[C@]12CCCCC=C1N(Cc1ccco1)C(=O)[C@H](CC(=O)NCc1ccc(C)o1)C2	i	nt	nt	nt	nt
Cc1sc2ncn(-n3c(C)ccc3C)c(=O)c2c1C	i	i	i	i	i
O=[N+]([O-])c1cnc(Sc2ccncn2)s1	0.67µM	3.16µM	?	3.16µM	3.16µM
CCc1ccc(-c2nc(CS(=O)CC(=O)NCCCN3CCC(C)CC3)c(C)o2)cc1 (centres undefined)	27µM	i	i	nt	i
O=C(Cn1nnc(-c2ccccc2)n1)N/N=C/c1cccc([N+](=O)[O-])c1O	i	1.78µM	i	i	?
CCCC1O[C@@H]2C[C@H]3[C@@H]4CCC5=CC(=O)C=C[C@]5(C)C4[C@@H](O)C[C@]3(C)[C@]2(C(=O)CO)O1 (some centres undefined)	nt	nt	nt	i	nt
COc1ccc(OCC(=O)Nc2c(C(=O)N3CCN(C)CC3)oc3ccccc23)cc1	30µM	i	i	nt	i
SMILES	PLK1 PBD inh	RORgamma inh	Sfp PPTase inh	ALDH1A1 inh	Gal4-VP16 FLuc
COCc1cc(=O)n2[nH]cc(-c3ccsc3)c2n1	i	16µM	i	nt	?
CC(C)c1onc(C(=O)N2CCCCCC2)c1[N+](=O)[O-]	i	i	i	25µM	i
CC(C)(C)OC(=O)N/N=C\c1ccc[nH]1	i	i	i	i	i
C[C@@H]1CN([C@H](C)CO)C(=O)CCCn2nncc2CO[C@H]1CN(C)S(=O)(=O)c1ccccc1F	i	nt	nt	nt	nt
CCOc1ccc2c(c1)nc(SCC(=O)c1ccc(Br)s1)n2C	30µM	14µM	32µM	18µM	?
CC(C)C[C@@H](CN(C)N=O)N(C[C@H](Cc1ccccc1)N(CCc1ccccc1)N=O)N=O	i	i	i	8.9µM	i
CC(Oc1cccc(F)c1)c1ccnc2nc(/N=C/N(C)C)nn12 (centres undefined)	21µM	i	i	?	i
COc1ccc(NC(=S)NC(=NS(=O)(=O)c2ccc(Cl)cc2)c2ccccc2)cc1	11.9µM	nt	nt	nt	nt
O=C(Nc1cccs1)Nc1c(F)cc(F)cc1Br	i	i[10 µM]	?	?	i
Cc1nn(C)cc1[C@@H]1C[C@H]2CN(Cc3cccc(Cl)c3)C(=O)[C@]23CCCN13	i	i	i	i	i
COC(=O)N1CCC2(CCN(Cc3ccccc3)CC2)CC1	nt	i	i	i	i
Clc1cncc(Cl)c1N/N=C/c1ccncc1	i	i	i	i	i
CCCCn1c(=O)n(Cc2cccc(F)c2)c(=O)c2c1ncn2Cc1ccco1	?	3.2µM	40µM	?	?
CCc1ccc(NC(=O)CCc2ccc(CC)o2)cc1	i	i[1.91 µM]	i	nt	i
COc1nccnc1NS(=O)(=O)c1ccc(NC(=O)c2cccc(C)c2)cc1	i	i	i	i	i
CN(C)CCCNS(=O)(=O)c1ccc(N2CCC(c3ccc(Cl)cc3)=N2)cc1	nt	i	?	?	i
CCCCN(CC)CCCNC(=O)c1cc2c(=O)[nH]c3ccccc3c2s1	i	i	i	nt	i
COc1cc([N+](=O)[O-])cc(/C=N/NC(=O)C(C)Nc2cccc(C)c2)c1O (centres undefined)	i	0.89µM	i	i	1.1µM
O=C(COC(=O)/C=C/c1cccc(C(F)(F)F)c1)Nc1cccc(S(=O)(=O)NC2=NCCC2)c1	i	nt	nt	nt	nt
CCCCNC(=O)C1(C)CCCCN1C(=O)c1ccc(C)c(F)c1 (centres undefined)	i	nt	nt	nt	nt
COc1ccc(/C=C(\CC(=O)O)c2nc3ccccc3s2)cc1O	i	i	i	i	i
COC(=O)[C@@]1(Cc2ccccc2)[C@H]2c3cc(C(=O)N(C)C)n(C[C@H](O)CO)c3C[C@H]2CN1C(=O)c1ccccc1	nt	i	i	i	i

Screening results: PubChem, National Center for Advancing Translational Sciences (NCATS)
